{"source": "the supplement of paper PMC10981050", "note": "Structures can show the parent of a compound that is named as a salt."}
{"tested_on": "MOLM14", "assay": "cell viability relative to vehicle control; higher = less cytotoxic", "conditions": "10 µM; SRSF2 genotype: SRSF2 wt/wt", "how_it_was_run": "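Four leukaemia lines, as CRISPR-edited mutant clones and isogenic wild-type clones, were tested against Selleck bioactive, kinase and epigenetic probe libraries after removal of identity-inconsistent compounds. Cells were exposed to a single 10 µM dose for 48 h, and CellTiter-Glo luminescence was then read. Viability was calculated relative to the on-plate vehicle control.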", "units": {"cell viability": "%"}}
{"smiles": "OC[C@H]1O[C@@](CO)(O[C@H]2O[C@H](CO)[C@@H](O)[C@H](O)[C@H]2O)[C@@H](O[C@H]2O[C@H](CO)[C@@H](O)[C@H](O)[C@H]2O)[C@@H]1O", "note": "[D-(+)-Melezitose]", "cell viability": 107}
{"smiles": "COc1ccc2c3c1O[C@H]1C[C@@H](O)C=C[C@@]31CCN(C)C2", "note": "[Galanthamine]", "cell viability": 105}
{"smiles": "COc1cc(C(=O)O)ccc1O", "note": "[Vanillic acid]", "cell viability": 108}
{"smiles": "CN[C@H]1CC[C@@H](c2ccc(Cl)c(Cl)c2)c2ccccc21", "note": "[Sertraline HCl]", "cell viability": 42.9}
{"smiles": "Clc1ccc(CSC(Cn2ccnc2)c2ccc(Cl)cc2Cl)cc1", "note": "(centres undefined) [Sulconazole Nitrate]", "cell viability": 44.8}
{"smiles": "CC1(C)[C@@H](O)CC[C@]2(C)[C@H]3C(=O)C=C4[C@@H]5C[C@@](C)(C(=O)O)CC[C@]5(C)CC[C@@]4(C)[C@]3(C)CC[C@@H]12", "note": "[Enoxolone (Glycyrrhetin)]", "cell viability": 103}
{"smiles": "C[C@H](N=C(NC#N)Nc1cccc2ncccc12)c1ccccc1", "cell viability": 98.4}
{"smiles": "CC(C)n1nc(-c2cc3cc(O)ccc3[nH]2)c2c(N)ncnc21", "note": "[Torkinib (PP242)]", "cell viability": 9.03}
{"smiles": "CC1(C)O[C@@H]2C[C@H]3[C@@H]4CCC5=CC(=O)C=C[C@]5(C)[C@H]4[C@@H](O)C[C@]3(C)[C@]2(C(=O)CO)O1", "note": "[Desonide]", "cell viability": 100}
{"smiles": "O=C(Nc1ccccc1)N1CCN(c2nc(-c3ccccc3)ns2)CC1", "cell viability": 99}
{"smiles": "O=C1C[C@@H](c2ccccc2)Oc2cc(O)cc(O)c21", "note": "[Pinocembrin]", "cell viability": 112}
{"smiles": "CC1OC(OC2C(OC3CCC4(C)C(CCC5(C)C4CC=C4C6CC(C)(C)CCC6(C(=O)OC6OC(COC7OC(CO)C(O)C(O)C7O)C(O)C(O)C6O)CCC45C)C3(C)CO)OCC(O)C2O)C(O)C(OC2OC(CO)C(O)C(O)C2O)C1O", "note": "(centres undefined) [Macranthoidin A]", "cell viability": 96.6}
{"smiles": "Cc1ccc(Nc2c(F)cccc2Cl)c(CC(=O)O)c1", "note": "[Lumiracoxib (COX-189)]", "cell viability": 93.4}
{"smiles": "CC(C)=CCC[C@](C)(O[C@@H]1O[C@H](CO)[C@@H](O)[C@H](O)[C@H]1O)[C@H]1CC[C@]2(C)[C@@H]1[C@H](O)C[C@@H]1[C@@]3(C)CC[C@H](O)C(C)(C)[C@@H]3CC[C@]12C", "note": "[Ginsenoside CK]", "cell viability": 95}
{"smiles": "CCCCCCCCCC(C)=O", "note": "[Methylnonylketone]", "cell viability": 99.7}
{"smiles": "COc1cc(O)c(C(=O)/C=C/c2ccccc2)c(OC)c1", "note": "[Flavokawain B]", "cell viability": 11.3}
{"smiles": "c1ccc(CNc2nc(NCc3ccccc3)c3ccccc3n2)cc1", "cell viability": 0.16}
{"smiles": "Nc1nonc1C(=Nc1ccc(F)c(Cl)c1)NO", "cell viability": 100}
{"smiles": "NC(=O)c1ccc[n+]([O-])c1", "note": "[Nicotinamide N-oxide]", "cell viability": 105}
{"smiles": "CCCCNC(=O)NS(=O)(=O)c1ccc(C)cc1", "note": "[Tolbutamide]", "cell viability": 105}
{"smiles": "O=C(CCN1CCN(C(=O)OCc2cc(Cl)cc(Cl)c2)CC1)c1ccc2[nH]c(=O)oc2c1", "cell viability": 98.8}
{"smiles": "CC1=NN(c2ccccc2)C(=O)C1", "note": "[Edaravone (MCI-186)]", "cell viability": 109}
{"smiles": "CNC(=C[N+](=O)[O-])NCCSCc1csc(CN(C)C)n1", "note": "[Nizatidine]", "cell viability": 101}
{"smiles": "CC1=C(/C=C/C(C)=C/C=C/C(C)=C/C=C/C=C(C)/C=C/C=C(C)/C=C/C2=C(C)C(=O)[C@@H](O)CC2(C)C)C(C)(C)C[C@H](O)C1=O", "note": "[Astaxanthin]", "cell viability": 101}
{"smiles": "O=C(O)c1cc(O)c2c(c1)[C@@H]([C@H]1c3cc(C(=O)O)cc(O)c3C(=O)c3c(O[C@@H]4O[C@H](CO)[C@@H](O)[C@H](O)[C@H]4O)cccc31)c1cccc(O[C@@H]3O[C@H](CO)[C@@H](O)[C@H](O)[C@H]3O)c1C2=O", "note": "[Sennoside B]", "cell viability": 75.6}
{"smiles": "c1ccc2[nH]c(-c3cscn3)nc2c1", "note": "[Thiabendazole]", "cell viability": 99}
{"smiles": "CC1(C)S[C@@H]2[C@H](NC(=O)C(c3ccccc3)S(=O)(=O)O)C(=O)N2[C@H]1C(=O)O", "note": "(some centres undefined) [Sulbenicillin Sodium]", "cell viability": 105}
{"smiles": "COc1ccc(COc2ccc(Cc3cnc(N)nc3N)cc2OC)cc1", "cell viability": 88.3}
{"smiles": "CNC(=O)c1cnn(-c2nc(N)c3ncn([C@@H]4O[C@H](CO)[C@@H](O)[C@H]4O)c3n2)c1", "note": "[Regadenoson]", "cell viability": 103}
{"smiles": "O=C1CCC(N2C(=O)c3ccccc3C2=O)C(=O)N1", "note": "(centres undefined) [Thalidomide]", "cell viability": 86.7}
{"smiles": "C[C@@]1(C(=O)Nc2ccc(F)nc2)CCCN1c1nc(Nc2cc(C3CC3)n[nH]2)c2cccn2n1", "cell viability": 9.62}
{"smiles": "COc1cc(C(=O)NC2CCN(C)CC2)ccc1Nc1ncc2c(n1)N(C1CCCC1)CC(F)(F)C(=O)N2C", "cell viability": 5.38}
{"smiles": "COc1nc2ccc(Br)cc2cc1[C@@H](c1ccccc1)[C@@](O)(CCN(C)C)c1cccc2ccccc12", "note": "[Bedaquiline]", "cell viability": 75.5}
{"smiles": "CC(C)=CCC/C(C)=C/C=O", "note": "[Citral]", "cell viability": 94.8}
{"smiles": "O=C(/C=C/c1ccc(O)c(O)c1)c1ccc(O)cc1O", "note": "[Butein]", "cell viability": 47.8}
{"smiles": "COc1ccc(CCc2nc3cc(-c4c(C)noc4C)ccc3n2C[C@H](C)N2CCOCC2)cc1Cl", "cell viability": 42.5}
{"smiles": "CC(O)c1cc(C(=O)N[C@@H](C)Cn2ccc(-c3ccc(C#N)c(Cl)c3)n2)n[nH]1", "note": "(some centres undefined)", "cell viability": 98}
{"smiles": "Cc1cc(C)nc(SCC(=O)Nc2ncc(Cc3cccc4ccccc34)s2)n1", "cell viability": 42.4}
{"smiles": "COc1ccc(CCNCc2ccc(OCc3ccc(Cl)nc3)c(OC)c2)cc1OC", "cell viability": 99.9}
